The source made the active and inactive calls.

A short description of experiment [1]: small molecules captured by biotinylated probe aFSTL3 – biochemical, small-molecule microarray, fluorescence 635/667, stem cell growth factor project, primary screen (AID 1064).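 Note: measures binding of the biotinylated anti-FSTL3 antibody to printed compounds.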 The conditions noted are these: higher = more signal.
A short description of experiment [2]: binders from COS7 lysate, DM2A8 probe, primary screen, torsin A project, cell lysate, small-molecule microarray, fluorescence 635/667 (AID 1065). The settings on record: higher = more signal, COS7 lysate expressing mutant human TOR1A.
A short description of experiment [3]: small molecules captured by biotinylated probe aFGF2 – biochemical, small-molecule microarray, fluorescence 635/667, stem cell growth factor project, primary screen (AID 1067).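 Note: measures binding of biotinylated aFGF2 protein to printed compounds on slides; z-score merges feature fluorescence and signal-to-noise across triplicate slides.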 The settings on record: higher = more signal.
A short description of experiment [4]: small molecules captured by biotinylated probe aFGF10 – biochemical, small-molecule microarray, fluorescence 635/667, stem cell growth factor project, primary screen (AID 1071).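 Note: score merges 667 nm spot intensity and signal to noise from triplicate slides.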 The conditions noted are these: higher = more signal.
In experiment [5] the target is Neurogenic locus notch homolog protein 2 (Homo sapiens) (UniProt Q04721). Kind of experiment: small molecules binding Notch2 protein – biochemical, small-molecule microarray, 635 nm fluorescence, stem cell growth factors, primary screen (AID 1073). The conditions noted are these: higher = more signal.
In experiment [6] the target is Pro-neuregulin-1, membrane-bound isoform (Homo sapiens) (UniProt Q02297). Kind of experiment: small molecules binding neuregulin-1 protein – biochemical, small-molecule microarray, fluorescence 635/667, psychiatric disease protein project, primary screen (AID 1075).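 Note: score combines 667 nm spot fluorescence with signal to noise.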 The conditions noted are these: NRG1 binding, 635 nm fluorescence, higher = more signal.
Experiment [7] deals with Neuregulin-1 EGF-like domain. Description: small molecules binding NRG1 EGF domain – biochemical, small-molecule microarray, 635 nm fluorescence, primary screen (AID 1081).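 Note: binding of the protein to compounds printed on small-molecule microarray slides.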 The settings on record: higher = more signal.
Experiment [8] in a line: FRG1 expression reporter modulators in myotubes – cell-based, C2C12 myotubes, firefly/Renilla luciferase, luminescence, FRG1 inhibition for FSHD, primary screen (AID 1084). The conditions noted are these: FRG1 promoter luciferase, higher = more signal, called active from +8 up or from −8 down.
Experiment [9] is described as follows: small molecules captured by biotinylated probe aFST – biochemical, small-molecule microarray, fluorescence 635/667, stem cell growth factor project, primary screen (AID 1086).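 Note: score merges 667 nm fluorescence with signal-to-noise of each printed compound spot.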 The conditions noted are these: higher = more signal.
Experiment [10] can be described thus: binders of probe aHhip on microarray, primary screen, stem cell growth factor project, biochemical, small-molecule microarray, fluorescence 635/667 (AID 1087).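 Note: score merges spot fluorescence at 667nm with spot signal to noise ratio.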 The conditions noted are these: higher = more signal.
The test system of experiment [11] is PRMT1 (protein arginine N-methyltransferase 1). Description: small molecules binding arginine methyltransferase PRMT1 – biochemical, small-molecule microarray, 635 nm fluorescence, primary screen (AID 1088).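 Note: binding of Prmt1 protein to compounds spotted on small-molecule microarray slides.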 The settings on record: higher = more signal.
The nature of experiment [12]: growth effects on S. cerevisiae YJM789 – YJM789 clinical isolate, OD600, 24 h, basal, primary screen (AID 1089).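 Note: growth of clinical yeast isolate S. cerevisiae YJM 789 seeded 1000 cells per well; test concentration not given here.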 The conditions noted are these: higher = more signal, called active from +8 up or from −8 down.
A short description of experiment [13]: S. pombe growth modifiers, basal conditions – strain 972, OD600, 24 h, no modulator, primary screen (AID 1090).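 Note: basal condition with compound alone and no growth modifier present; test concentration not given here.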 The conditions noted are these: S. pombe 972 growth, higher = more signal, called active from +8 up or from −8 down.
Experiment [14] in a line: budding yeast growth modifiers under rapamycin – strain BY4716, OD600, 96 h, primary screen (AID 1091). Note: test concentration not given here. The conditions noted are these: S. cerevisiae BY4716 + rapamycin, higher = more signal, called active from +8 up or from −8 down.
In experiment [15] the target is Torsin-1A-interacting protein 2 (Homo sapiens) (UniProt Q8NFQ8). Description: small molecules binding lysate-expressed LULL1 – cell lysate, human LULL1 lysate, 635/667 nm fluorescence, primary screen (AID 1092).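 Note: probe is lysate of COS7 cells overexpressing human LULL1; score merges per-feature 667 nm fluorescence with signal-to-noise.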 The conditions noted are these: small-molecule microarray, hLULL1 lysate binding, 635 nm fluorescence; higher = more signal.
A short description of experiment [16]: optical density change of DRC41 E. coli – strain DRC41, OD650, 24 h, E. coli filamentation project, primary screen (AID 1093).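 Note: MC1000 strain lacking acrAB efflux and sulA so SOS filamentation is blocked; test concentration not given here.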 The settings on record: E. coli DRC41 growth, higher = more signal, called active from +8 up or from −8 down.
Experiment [17] can be described thus: probe aLefty2 binding to arrayed compounds – biochemical, biotinylated probe, 635/667 nm fluorescence, primary screen (AID 1094).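 Note: score merges spot fluorescence near 667 nm with spot signal-to-noise ratio.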 The conditions noted are these: small-molecule microarray, higher = more signal.
For experiment [18], the system named is Noggin (protein binding on small-molecule microarray). Description: small molecules binding Noggin protein – biochemical, 635/667 nm fluorescence, primary screen (AID 1095).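 Note: score merges 667 nm feature fluorescence with signal to noise over triplicate slides.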 The settings on record: 635 nm fluorescence, higher = more signal.
The target in experiment [19] is Neurogenic locus notch homolog protein 3 (Homo sapiens) (UniProt Q9UM47). Description: small molecules binding NOTCH3 protein – biochemical, 635/667 nm fluorescence, primary screen (AID 1096). The settings on record: small-molecule microarray, 635 nm fluorescence, higher = more signal.
A short description of experiment [20]: probe aEGFR binding to arrayed compounds – biochemical, biotinylated probe, 635/667 nm fluorescence, primary screen (AID 1097).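 Note: probe is a biotinylated anti-EGFR antibody binding compounds printed on slides; score combines fluorescence near 667 nm and signal to noise of each spot.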 The conditions noted are these: small-molecule microarray, higher = more signal.

Pro-neuregulin-1, membrane-bound isoform (Homo sapiens), sequence (Q02297 whole entry, looked up, the tested form may be a part, canonical isoform): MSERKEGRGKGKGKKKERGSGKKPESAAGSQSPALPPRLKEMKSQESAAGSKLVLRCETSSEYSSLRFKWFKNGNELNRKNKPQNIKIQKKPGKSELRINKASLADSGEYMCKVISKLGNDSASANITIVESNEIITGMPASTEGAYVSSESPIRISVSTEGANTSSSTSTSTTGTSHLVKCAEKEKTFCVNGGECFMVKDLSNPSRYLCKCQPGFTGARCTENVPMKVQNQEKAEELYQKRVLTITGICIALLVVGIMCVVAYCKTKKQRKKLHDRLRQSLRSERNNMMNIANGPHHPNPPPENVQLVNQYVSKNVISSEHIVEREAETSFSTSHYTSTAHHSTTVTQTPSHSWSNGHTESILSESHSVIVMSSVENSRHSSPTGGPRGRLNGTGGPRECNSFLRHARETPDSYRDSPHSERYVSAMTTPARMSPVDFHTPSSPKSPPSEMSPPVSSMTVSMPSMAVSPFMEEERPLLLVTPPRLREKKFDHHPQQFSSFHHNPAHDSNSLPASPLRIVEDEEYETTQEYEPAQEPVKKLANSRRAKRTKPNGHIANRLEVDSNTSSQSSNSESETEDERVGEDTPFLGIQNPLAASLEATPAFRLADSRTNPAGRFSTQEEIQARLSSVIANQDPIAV
Neurogenic locus notch homolog protein 2 (Homo sapiens), sequence (Q04721 whole entry, looked up, canonical isoform): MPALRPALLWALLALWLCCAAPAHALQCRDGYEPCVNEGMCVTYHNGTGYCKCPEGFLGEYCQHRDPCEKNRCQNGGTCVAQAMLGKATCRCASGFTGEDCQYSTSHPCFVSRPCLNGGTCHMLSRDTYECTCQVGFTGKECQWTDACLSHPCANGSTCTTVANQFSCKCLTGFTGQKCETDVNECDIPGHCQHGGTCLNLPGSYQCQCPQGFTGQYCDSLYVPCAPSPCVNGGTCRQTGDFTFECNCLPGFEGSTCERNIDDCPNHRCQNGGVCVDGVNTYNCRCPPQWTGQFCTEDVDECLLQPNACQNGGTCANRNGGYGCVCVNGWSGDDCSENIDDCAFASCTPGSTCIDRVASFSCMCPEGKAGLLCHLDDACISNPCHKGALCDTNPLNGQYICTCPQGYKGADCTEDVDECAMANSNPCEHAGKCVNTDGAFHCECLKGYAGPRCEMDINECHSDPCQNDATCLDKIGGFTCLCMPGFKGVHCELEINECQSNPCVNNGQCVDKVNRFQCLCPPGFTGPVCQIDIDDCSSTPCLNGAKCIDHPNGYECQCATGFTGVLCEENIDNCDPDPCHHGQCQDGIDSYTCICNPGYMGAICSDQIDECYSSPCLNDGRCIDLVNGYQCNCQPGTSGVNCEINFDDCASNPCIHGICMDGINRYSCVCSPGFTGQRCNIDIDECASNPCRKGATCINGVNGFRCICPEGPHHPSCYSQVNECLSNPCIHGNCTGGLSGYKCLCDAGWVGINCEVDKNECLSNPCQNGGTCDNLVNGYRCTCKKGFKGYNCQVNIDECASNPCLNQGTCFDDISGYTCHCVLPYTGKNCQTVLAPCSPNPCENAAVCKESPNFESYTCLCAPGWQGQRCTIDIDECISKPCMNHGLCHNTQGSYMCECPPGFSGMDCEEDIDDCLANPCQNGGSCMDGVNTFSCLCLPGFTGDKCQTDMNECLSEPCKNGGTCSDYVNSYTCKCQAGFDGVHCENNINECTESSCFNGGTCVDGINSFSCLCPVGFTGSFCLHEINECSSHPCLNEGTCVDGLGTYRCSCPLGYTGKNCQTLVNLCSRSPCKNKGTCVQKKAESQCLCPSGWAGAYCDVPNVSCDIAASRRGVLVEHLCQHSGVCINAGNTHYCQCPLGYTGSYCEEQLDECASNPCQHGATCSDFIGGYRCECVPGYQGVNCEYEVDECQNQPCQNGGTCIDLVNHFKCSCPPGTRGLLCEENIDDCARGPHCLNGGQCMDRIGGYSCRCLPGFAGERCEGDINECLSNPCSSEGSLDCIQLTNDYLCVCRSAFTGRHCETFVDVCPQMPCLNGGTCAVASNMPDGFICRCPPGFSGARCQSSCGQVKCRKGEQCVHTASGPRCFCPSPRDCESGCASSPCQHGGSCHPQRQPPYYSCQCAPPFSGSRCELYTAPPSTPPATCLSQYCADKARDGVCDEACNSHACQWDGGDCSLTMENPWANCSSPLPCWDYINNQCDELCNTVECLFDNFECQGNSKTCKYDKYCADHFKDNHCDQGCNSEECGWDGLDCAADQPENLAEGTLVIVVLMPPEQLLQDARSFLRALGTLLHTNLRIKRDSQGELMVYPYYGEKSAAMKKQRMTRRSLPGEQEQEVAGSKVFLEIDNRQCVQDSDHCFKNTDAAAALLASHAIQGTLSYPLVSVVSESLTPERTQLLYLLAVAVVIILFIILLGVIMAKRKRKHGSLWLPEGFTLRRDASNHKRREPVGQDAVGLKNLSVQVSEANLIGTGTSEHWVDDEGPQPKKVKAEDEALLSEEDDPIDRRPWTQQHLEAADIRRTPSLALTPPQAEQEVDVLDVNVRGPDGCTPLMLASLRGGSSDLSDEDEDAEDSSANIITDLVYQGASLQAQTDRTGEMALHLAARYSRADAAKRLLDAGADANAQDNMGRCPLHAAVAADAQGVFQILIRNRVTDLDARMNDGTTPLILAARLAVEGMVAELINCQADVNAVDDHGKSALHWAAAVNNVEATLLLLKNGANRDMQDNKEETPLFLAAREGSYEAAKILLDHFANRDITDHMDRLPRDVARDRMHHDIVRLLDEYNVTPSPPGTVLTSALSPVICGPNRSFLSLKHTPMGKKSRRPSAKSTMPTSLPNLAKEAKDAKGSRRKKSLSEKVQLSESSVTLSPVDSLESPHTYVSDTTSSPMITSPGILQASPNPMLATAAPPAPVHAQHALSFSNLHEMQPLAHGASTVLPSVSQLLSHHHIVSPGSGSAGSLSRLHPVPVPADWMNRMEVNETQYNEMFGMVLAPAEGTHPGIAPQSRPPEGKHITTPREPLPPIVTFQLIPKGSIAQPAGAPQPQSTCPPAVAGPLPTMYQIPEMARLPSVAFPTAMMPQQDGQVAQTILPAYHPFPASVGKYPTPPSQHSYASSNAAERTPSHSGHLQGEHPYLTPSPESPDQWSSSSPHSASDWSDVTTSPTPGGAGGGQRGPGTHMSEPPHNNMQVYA
Torsin-1A-interacting protein 2 (Homo sapiens), sequence (Q8NFQ8 whole entry, looked up): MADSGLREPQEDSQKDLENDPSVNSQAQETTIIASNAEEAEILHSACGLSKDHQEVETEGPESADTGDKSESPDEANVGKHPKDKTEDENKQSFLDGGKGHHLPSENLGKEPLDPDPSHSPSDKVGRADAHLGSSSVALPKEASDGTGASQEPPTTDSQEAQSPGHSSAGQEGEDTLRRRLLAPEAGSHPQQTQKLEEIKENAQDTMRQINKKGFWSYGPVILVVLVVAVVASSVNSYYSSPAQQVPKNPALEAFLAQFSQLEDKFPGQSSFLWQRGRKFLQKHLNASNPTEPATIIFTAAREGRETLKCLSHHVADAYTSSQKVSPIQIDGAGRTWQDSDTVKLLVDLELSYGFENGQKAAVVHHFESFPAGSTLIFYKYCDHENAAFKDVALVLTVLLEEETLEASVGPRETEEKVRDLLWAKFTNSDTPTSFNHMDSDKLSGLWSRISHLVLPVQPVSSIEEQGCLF

Turning to `C=CCNC(=O)[C@H]1[C@@H]2C(=O)O[C@@H](c3ccccc3)[C@@H](c3ccccc3)N2[C@@H](c2ccc(O)cc2)[C@]12C(=O)Nc1ccc(C#CCNC(N)=O)cc12`, the composite z-score in experiment [1] is 0.587; in experiment [2], -0.0883; in experiment [3], -0.128; in experiment [4], -0.608; in experiment [5], -1.11; in experiment [6] it was 1.07. The composite z-score in [7] was 0.858; in experiment [9] it was -0.526; in [10], -0.21; in experiment [11], 0.0982; in [15], 1.87; in [17] it was -0.282. The composite z-score is -0.643 in experiment [18], -1.01 in [19] and -0.216 in experiment [20]. In addition, the z-score in experiment [8] is -0.477 (inactive); in [12], -0.396 (inactive); in experiment [13], -0.37 (inactive); in experiment [14], 0.402 (inactive); in experiment [16], 2.18 (inactive).

For the compound `O=C1C2C=CC(C(O)c3ccccc3)N(n3cnnc3)C2C(=O)N1Cc1ccccc1` (stereo not given), the composite z-score in [1] was 0.43; in experiment [2] it was -0.399; in experiment [3], -0.0598; in experiment [4], 0.118; in experiment [5] it was 0.729; in [6], 1.33. In addition, the composite z-score in experiment [7] is 0.544; in [9], 0.364; in experiment [10], -0.16; in experiment [11] it was 0.345; in experiment [15] it was 1.28; in experiment [17], 0.116. In addition, the composite z-score in experiment [18] is -0.0596; in experiment [19], -0.163; in [20], -0.0112. Also, the z-score in experiment [8] was -1.43 (inactive); in experiment [12] it was -1.3 (inactive); in [13], 0.264 (inactive); in experiment [14] it was -0.881 (inactive); in experiment [16], -0.734 (inactive).

With `COCCOC(=O)N1C(=O)[C@@]2(c3cc(C#CC4=CCCCC4)ccc31)[C@H](C(=O)NC[C@H](O)c1ccccc1)[C@H]1C(=O)O[C@H](c3ccccc3)[C@H](c3ccccc3)N1[C@@H]2c1ccc(OCCO)cc1`, the composite z-score was -0.409 in [1]; 0.782 in [2]; -0.0566 in experiment [3]; 0.478 in [4]; 1.26 in [5]; 1.12 in [6]. Also, the composite z-score was 1.26 in [7]; 0.575 in experiment [9]; -0.0645 in [10]; 1.54 in experiment [11]; 2.41 in experiment [15]; -0.003 in [17]. Moreover, the composite z-score was 1.85 in experiment [18], 1.13 in experiment [19] and -0.144 in experiment [20]. Also, the z-score in [8] was 0.916 (inactive); in experiment [12], 2.15 (inactive); in experiment [13], 1.44 (inactive); in experiment [14], 4.41 (inactive); in [16], -0.662 (inactive).

As for `COC(=O)c1c(CC[C@@H](CO)NC(=O)N[C@H](Cn2cc(-c3cncn3C)nn2)C(C)C)oc(C(C)=O)c1C(=O)OC`, the composite z-score in experiment [1] was -0.151; in experiment [2], 0.874; in experiment [3], -0.043; in experiment [4], 0.66; in [5] it was 0.193; in [6], 0.692. The composite z-score is 1.09 in experiment [7]; -0.201 in experiment [9]; -0.261 in [10]; 1.09 in [11]; 1.47 in experiment [15]; -0.0617 in [17]. Moreover, the composite z-score came out at 0.209 in [18], 0.149 in experiment [19] and 0.19 in [20]. For the same compound, the z-score in experiment [8] was 0.0938 (inactive); in experiment [12] it was -0.177 (inactive); in experiment [13] it was -1.26 (inactive); in experiment [14], -0.164 (inactive); in [16], 2.3 (inactive).

As to `CCCCO[C@H]1C[C@H]2C(Br)=C[C@@]1(CO)C(=O)[C@]21CO1`, the composite z-score is -0.599 in [1]; 0.407 in experiment [2]; -0.0785 in [3]; -0.367 in experiment [4]; -0.0029 in experiment [5]; -0.534 in [6]. For the same compound, the composite z-score is -0.802 in experiment [7]; 0.162 in experiment [9]; -0.156 in experiment [10]; 0.638 in experiment [11]; -0.0735 in experiment [15]; -0.341 in experiment [17]. Also, the composite z-score in experiment [18] is 0.648; in experiment [19] it was 0.237; in [20] it was -0.109. Also, the z-score is 0.715 (inactive) in [8]; -1.48 (inactive) in experiment [12]; -2.1 (inactive) in [13]; -1.29 (inactive) in [14]; 2.62 (inactive) in [16].

Values taken from PubChem BioAssay.
